Bioassay records deposited in PubChem by several laboratories.
esBAF inh: inhibitors of esBAF chromatin remodeling in mouse ES cells; AID 602393; hit rate 2% among 350,000; Bmi1-luciferase knock-in reporter, 24 h; 100% = twice the neutral-well signal; reporter increase, % at 12.5 µM; in the data active = activation above about 40%;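 also: 0% = median of the plate's neutral control wells and 100% = double that signal; a rise in the Bmi1 reporter signal indicates esBAF inhibition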
SMARCA2 activ: increases SMARCA2 function in MMTV reporter cells | activation, % at 9.1 µM | MG213 cells, MMTV-luciferase reporter, dexamethasone, overnight | hit rate 1% among 370,000; in the data active = activation above about 7.8%;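 also: 0% = vehicle wells and 100% = reference activator wells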
SKN-1 inh: inhibitors of C. elegans SKN-1; hit rate 0.49% among 360,000; C. elegans VP596 Pgst-4::GFP/RFP ratio, acrylamide-induced, 24 h; inhibition, % at 21.8 µM; AID 624304;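 active = interference check ratio from 0.5 to 1.5 plus GFP to RFP signal ratio inhibition reaching or exceeding a fixed threshold, cut at about 30% in these data, passing the limit was not always enough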
NR3A LBD binder: modulates the human NR3A ligand-binding domain | NR3A LBD differential scanning fluorimetry, Tm shift; 0% = protein alone, 100% = glycine-bound protein | Tm shift relative to glycine control, % at 25 µM | hit rate 2.5% among 340,000;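 active = melting temperature shift of at least 10% of the positive control shift, at one fixed dose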
NadD inh: NadD (S. aureus) enzyme inhibition. purified NadD enzyme, colorimetric absorbance read-out. inhibition, % at 20 µM. hit rate 0.78% among 360,000. AID 602399; in the data active = inhibition above about 26%
Vif imaging: HIV Vif inhibition; inhibition, % at 7.49 µM; hit rate 0.35% among 340,000; AID 602346; HEK293T cells, Vif self-association by quenched fluorescence, imaging, 24 h; in the data active = inhibition above about 50%, passing the limit was not always enough
SMARCA2 conf: confirmation of SMARCA2 (BRM) function activators | shares compounds with SMARCA2 activ | MG213 cells, MMTV-luciferase with dexamethasone, luminescence, overnight; MG213 cells expressing E1A, Rb sequestered; DMSO wells 0%, reference activator 100% | activation, % at 9.1 µM | hit rate 30% among 3,500;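 active = activation above its plate's cutoff, the mean activation of tested wells plus 3 SD, cut at about 7.9% in these data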
GAL4-VP16 Luc: GAL4-VP16 reporter activation counter-screen | activation, % at 9.1 µM | HEK293 GAL4-VP16 pG5luc reporter, luciferase luminescence; scaled: DMSO wells 0%, SAHA wells 100% | hit rate 41% among 3,500 | shares compounds with SMARCA2 activ;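 active = activation above the solvent-only control well mean plus 3 SD, averaged across control plates, cut at about 5.2% in these data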
* = called active by the depositor. Hits are enriched below; roughly 5.2% of the tested compounds scored in any of these assays.

What do the screens show for `COc1ccc(CN(C)C[C@@H]2Oc3ccc(NC(=O)Nc4c(C)noc4C)cc3C(=O)N([C@@H](C)CO)C[C@@H]2C)cc1`?
esBAF inh: -4

What do the screens show for `O=C(Nc1nnc(SCC(=O)N2CCCc3ccccc32)s1)c1ccccc1`?
SMARCA2 activ: 10*; SKN-1 inh: 3; NR3A LBD binder: -2; NadD inh: -5; Vif imaging: 5; SMARCA2 conf: 2; GAL4-VP16 Luc: 8.0*

Results for N#C/C(=C\C=C\c1ccccc1)c1nc(-c2ccc3c(c2)OCO3)cs1 ?
SMARCA2 activ: 9.8*; SKN-1 inh: 47*; NR3A LBD binder: -4; NadD inh: 8; Vif imaging: -3; SMARCA2 conf: 1; GAL4-VP16 Luc: -1

Results for O=S(=O)(c1ccc(C(F)(F)F)cc1)N1CCCc2nc(-c3ccc(Br)cc3)ccc21 ?
SMARCA2 activ: 15*; SMARCA2 conf: -3; GAL4-VP16 Luc: 5

What do the screens show for `CC(=O)Nc1nnc(COc2ccccc2)s1`?
esBAF inh: inconclusive; SMARCA2 activ: 8.4*; SKN-1 inh: 9; NR3A LBD binder: -1; NadD inh: 1; Vif imaging: 1; SMARCA2 conf: 4; GAL4-VP16 Luc: 3

How did O=C(CN1C(=O)NC(Cc2ccccc2)C1=O)Nc1ccc(F)cc1 (centres undefined) do in these assays?
esBAF inh: 18; SMARCA2 activ: -3; SKN-1 inh: -22; NR3A LBD binder: -6; NadD inh: 0; Vif imaging: -3

How did C/C=C/c1ccc2c(c1)O[C@@H](CN(C)C)[C@H](C)CN([C@@H](C)CO)S2(=O)=O do in these assays?
esBAF inh: -14

Results for O=C(Nc1cc(S(=O)(=O)N2CCCCC2)ccc1Cl)c1ccncc1 ?
esBAF inh: 5; SMARCA2 activ: -2; SKN-1 inh: 10; NR3A LBD binder: -3; NadD inh: 5; Vif imaging: 10

How did COc1ccc(/C=N/NC(=O)c2nc(-c3ccccc3)cc(-c3ccccc3)n2)cc1OC do in these assays?
SMARCA2 activ: 2; SKN-1 inh: 16; NR3A LBD binder: -1; NadD inh: 9; Vif imaging: 3

How did CCOc1ccc(C2C3=C(Nc4nc(N)[nH]c(=O)c42)c2ccccc2C3=O)cc1 (centres undefined) do in these assays?
SMARCA2 activ: 14*; SKN-1 inh: 0; NR3A LBD binder: -8; NadD inh: 9; Vif imaging: -3; SMARCA2 conf: -1; GAL4-VP16 Luc: 0

What do the screens show for `C[C@@H]1CN([C@@H](C)CO)C(=O)c2cc(C#C[C@@H](C)O)cnc2O[C@@H]1CN(C)Cc1ccc(-c2ccccc2)cc1`?
esBAF inh: 4

How did C[C@H](CO)N1C[C@H](C)[C@@H](CN(C)S(=O)(=O)c2ccc(Cl)cc2)Oc2c(NS(=O)(=O)c3ccccc3)cccc2C1=O do in these assays?
esBAF inh: 1

Results for COC(=O)Oc1ccc(/C=N/NS(=O)(=O)c2ccccc2)cc1OC ?
esBAF inh: 6; SMARCA2 activ: -3; SKN-1 inh: -21; NR3A LBD binder: 0; NadD inh: -1; Vif imaging: -4

What do the screens show for `N#CCn1c2ccccc2c2nc3ccccc3nc21`?
SMARCA2 activ: -1; SKN-1 inh: 8; NR3A LBD binder: 0; NadD inh: -4; Vif imaging: 0

How did O=c1nc(N/N=C/C=C/c2ccccc2)cn[nH]1 do in these assays?
SMARCA2 activ: 12*; SKN-1 inh: -1; NR3A LBD binder: 1; NadD inh: -9; Vif imaging: -1; SMARCA2 conf: 12*; GAL4-VP16 Luc: 6.7*

What do the screens show for `Cc1ccsc1C(=O)Nc1nccs1`?
esBAF inh: 13; SMARCA2 activ: 9.3*; SKN-1 inh: -1; NR3A LBD binder: 0; NadD inh: 3; Vif imaging: -7; SMARCA2 conf: 3; GAL4-VP16 Luc: 3

Results for Nc1nc(N)c2sc3nc4c(cc3c2n1)CCC4 ?
esBAF inh: 48*; SMARCA2 activ: 8.1*; SKN-1 inh: -6; NR3A LBD binder: -7; NadD inh: 2; Vif imaging: -6; SMARCA2 conf: 11*; GAL4-VP16 Luc: 5.1*

How did COCCNC(=O)CN1CCCCCC1 do in these assays?
esBAF inh: 4; SMARCA2 activ: 8.3*; SKN-1 inh: -1; NR3A LBD binder: 0; NadD inh: 5; Vif imaging: 5; SMARCA2 conf: 2; GAL4-VP16 Luc: 1

How did O=C(O)C(=O)/C(=C\c1ccc([N+](=O)[O-])cc1)c1ccc2ccccc2n1 do in these assays?
SMARCA2 activ: 8.7*; SKN-1 inh: 1; NR3A LBD binder: -4; NadD inh: 1; Vif imaging: 0; SMARCA2 conf: 3; GAL4-VP16 Luc: 11*

How did Cc1ccc(C2=NN(S(C)(=O)=O)C(c3cccs3)C2)cc1 (centres undefined) do in these assays?
SMARCA2 activ: 4; SKN-1 inh: -3; NR3A LBD binder: -1; NadD inh: -6

Results for Cc1noc(C)c1NC(=O)Nc1ccc2c(c1)C(=O)N([C@H](C)CO)C[C@@H](C)[C@@H](CN(C)S(=O)(=O)c1ccc(F)cc1)O2 ?
esBAF inh: 0

Results for Cc1ccc(Cn2nnnc2CN2CCC(O)(c3ccc(F)cc3)CC2)cc1 ?
esBAF inh: 6; SMARCA2 activ: 11*; SKN-1 inh: -6; NR3A LBD binder: -3; NadD inh: -3; Vif imaging: -3; SMARCA2 conf: -3; GAL4-VP16 Luc: -2

What do the screens show for `Cc1cc(C)c2c(N)c(C(=O)Nc3ccc([N+](=O)[O-])cc3)sc2n1`?
esBAF inh: inconclusive; SMARCA2 activ: 8.5*; SKN-1 inh: 3; NR3A LBD binder: 0; NadD inh: -10; Vif imaging: 2; SMARCA2 conf: 5; GAL4-VP16 Luc: 10*

Results for O=[N+]([O-])c1ccc(-c2nc3ccc([N+](=O)[O-])cc3[nH]2)cc1 ?
SMARCA2 activ: 1; SKN-1 inh: 4; NR3A LBD binder: -2; NadD inh: 3; Vif imaging: 4

Results for CC(C)(C)c1ccc(-c2nnc(SCC(=O)NC3CC3)o2)cc1 ?
esBAF inh: 40; SMARCA2 activ: 9.0*; SKN-1 inh: -7; NR3A LBD binder: -1; NadD inh: 1; Vif imaging: -3; SMARCA2 conf: 0; GAL4-VP16 Luc: 5.5*
